Assay [1] is described as follows: qHTS assay to identify small molecule agonists of the vitamin D receptor (VDR) signaling pathway - cell viability counter screen (AID 743224). Also: nearly all actives have a fitted effect of over 50% in size. Also: potency is read from the fitted curve at half-maximal effect. An outline of the steps:
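VDR-bla cells, 4 h after plating, exposed to compounds for 16 h at 37C; viability then read in the same wells as CellTiter-Glo luminescence after 30 min at room temperature, following the bla FRET read.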
In general terms: In qHTS, concentration-response curves come from the screen itself.

A short description of assay [2]: qHTS assay to identify small molecule antagonists of the vitamin D receptor (VDR) signaling pathway - cell viability counter screen (AID 743225). Also: nearly all actives have a fitted effect of over 50% in size. An outline of the steps: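 VDR-UAS-bla HEK 293T cells were plated and incubated 4 h at 37C, then dosed with compound plus 3 nM (final) 1-alpha,25-dihydroxyvitamin D3 for 16 h. After the 2 h beta-lactamase read, viability in the same wells was read as CellTiter-Glo luminescence after 30 min at room temperature.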

A short description of assay [3]: qHTS assay to identify small molecule agonists of the NFkB signaling pathway (AID 1159509; active = well fitted curve in the direction sought with a large enough effect in the signal ratio in the repeat runs, not every such curve was filed as active; the % refers to the signal ratio). A digest of the protocol:
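ME-180 NFkB-bla, 2,000 cells/well, overnight plating; cpd pinned in DMSO, 5 h 37 C; B/G FRET substrate 1.5 h RT; ex 405, em 460/530 nm.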

The nature of assay [4]: qHTS assay to identify small molecule agonists of the NFkB signaling pathway - cell viability counter screen (AID 1159515; calls by dose curve; also: nearly all actives have a fitted effect of over 55% in size; also: potency is read from the fitted curve at half-maximal effect). A digest of the protocol: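 NFkB-bla ME-180 cells, 2,000/well, plated overnight at 37 C; compound added for 5 hr at 37 C. Viability read in the same wells as the bla reporter, by CellTiter-Glo luminescence after 30 min at room temperature.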
A short description of assay [5]: qHTS assay to identify small molecule antagonists of the retinoid-related orphan receptor gamma (ROR-gamma) signaling pathway - cell viability counter screen (AID 1159520). Also: nearly all actives have a fitted effect of over 50% in size. Also: potency is read from the fitted curve at half-maximal effect. An outline of the steps:
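Tet-on ROR gamma CHO cells were given compounds for 2 hr, then doxycycline hyclate at 1 uM final, and incubated 16 hr at 37 C. Viability was measured as ATP content by CellTiter-Glo luminescence.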

The target in assay [6] is Nuclear receptor ROR-gamma (Homo sapiens) (UniProt P51449). As to the kind of experiment: qHTS assay to identify small molecule antagonists of the retinoid-related orphan receptor gamma (ROR-gamma) signaling pathway (AID 1159521;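 also: CHO cells with doxycycline inducible ROR-gamma driving an RORE luciferase reporter; top concentration of the series differs between compounds; nearly all actives have a fitted effect of over 50% in size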). An outline of the steps:
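Tet-on ROR-gamma CHO cells with ROR response element-luciferase reporter; compounds added 2 hr before 1 uM doxycycline induction, then 16 hr at 37 C. Antagonism scored as decreased ONE-Glo luminescence.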

A short description of assay [7]: qHTS assay to identify small molecule agonists of the AP-1 signaling pathway (AID 1159526; calls by dose curve).
Assay [8] can be described thus: qHTS assay to identify small molecule agonists of the RXR signaling pathway - cell viability counter screen (AID 1159529). Also: nearly all actives have a fitted effect of over 50% in size. Also: potency is read from the fitted curve at half-maximal effect. A digest of the protocol:
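RXR-alpha-UAS-bla HEK 293T cells in medium with 2% charcoal-stripped FBS were pre-incubated 5 hr, then compound-treated 16 hr at 37 C. Viability was read by CellTiter-Glo luminescence in the same wells as the beta-lactamase assay, with tetraoctyl ammonium bromide as positive control.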

Assay [9] can be described thus: qHTS assay to identify small molecule antagonists of the retinoid acid receptor (RAR) signaling pathway - cell viability counter screen (AID 1159551). Also: nearly all actives have a fitted effect of over 35% in size. Also: potency is read from the fitted curve at half-maximal effect. A digest of the protocol:
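C3RL4 RARE-luciferase cells, 1,000/well, incubated overnight, then dosed with compound plus 1 uM retinol (final). After 6 hr at 37 C, viability read by CellTiter-Glo ATP luminescence following 30 min at room temperature.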

The nature of assay [10]: qHTS assay to identify small molecule antagonists of the retinoic acid receptor (RAR) signaling pathway (AID 1159552; also: nearly all actives have a fitted effect of over 50% in size). A digest of the protocol:
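Retinol signaling pathway inhibitors screened in C3RL4 RARE-luciferase reporter cells seeded overnight at 37 C, then compounds added with 1 uM (final) retinol as pathway substrate. After 6 hr at 37 C, luciferase luminescence read after 30 min at room temperature.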

Assay [11] in a line: qHTS assay to identify small molecule agonists of the retinoic acid receptor (RAR) signaling pathway (AID 1159553). Conditions: C3RL4 RARE luciferase reporter, agonist, 6 h; activation: at 73.3 µM (top of the series). A digest of the protocol: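 C3RL4 RARE-luciferase cells were seeded at 1,000/well and grown overnight at 37 C, then exposed to compounds for 6 hr at 37 C, 5% CO2. Luciferase reagent was added and luminescence was read after 30 min at room temperature.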

Assay [12] has as its target Retinoic acid receptor RXR-alpha (Homo sapiens) (UniProt P19793). As to the kind of experiment: qHTS assay to identify small molecule agonists of the RXR signaling pathway (AID 1159527; calls by dose curve; also: nearly all actives have a fitted effect of over 35% in size). An outline of the steps: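 GeneBLAzer RXR-alpha-UAS-bla HEK 293T cells in 2% charcoal-stripped FBS medium were exposed to compounds for 16 hr at 37 C in agonist mode. Beta-lactamase reporter read as 460/530 nm FRET ratio after 2 hr substrate loading.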

The nature of assay [13]: qHTS assay to identify small molecule agonists of the endoplasmic reticulum stress response signaling pathway (AID 1159516; active = well fitted activation curve with a large enough effect in the signal ratio in the repeat runs, not every such curve was filed as active; the % refers to the signal ratio). An outline of the steps: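 CellSensor ESRE-bla HeLa cells, 1,500 per well, plated overnight, then exposed to compounds for 5 hr at 37 C. Beta-lactamase reporter read with LiveBLAzer B/G FRET substrate after 2 hr at room temperature, 405 nm excitation, 460 and 530 nm emission.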

Assay [14] can be described thus: qHTS assay to identify small molecule agonists of the endoplasmic reticulum stress response signaling pathway - cell viability counter screen (AID 1159517; calls by dose curve). An outline of the steps: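 ESRE-bla HeLa cells, 1,500 per well, seeded overnight then treated with compounds for 5 hr at 37 C. After the beta-lactamase read, viability in the same wells is measured by CellTiter-Glo luminescence after 30 min at room temperature.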

Assay [15] can be described thus: qHTS assay to identify small molecule agonists of the AP-1 signaling pathway - cell viability counter screen (AID 1159525; calls by dose curve; also: nearly all actives have a fitted effect of over 55% in size). A digest of the protocol:
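AP-1-bla ME-180 cells in Opti-MEM with 0.5% dialyzed FBS, compound exposure 5 h at 37 C in 15-point titration. Viability read in the same wells as ATP content by CellTiter-Glo luminescence, normalised to tetra-n-octylammonium bromide and DMSO controls.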

Structures are written as SMILES. Results filed as inconclusive are left out. Calls of active or inactive are those of the source. Unless noted, calls follow the shape of the dose curve; as a rule, active = well fitted curve in the direction sought with a large enough effect in the repeat runs; inconclusive = weak or mixed curves; inactive = no such curve, though single readings can be large; an effect the other way counts as inactive or inconclusive.

Data on 8 compounds can be found in PubChem BioAssay (Tox21).

Retinoic acid receptor RXR-alpha (Homo sapiens), sequence (P19793 whole entry, looked up): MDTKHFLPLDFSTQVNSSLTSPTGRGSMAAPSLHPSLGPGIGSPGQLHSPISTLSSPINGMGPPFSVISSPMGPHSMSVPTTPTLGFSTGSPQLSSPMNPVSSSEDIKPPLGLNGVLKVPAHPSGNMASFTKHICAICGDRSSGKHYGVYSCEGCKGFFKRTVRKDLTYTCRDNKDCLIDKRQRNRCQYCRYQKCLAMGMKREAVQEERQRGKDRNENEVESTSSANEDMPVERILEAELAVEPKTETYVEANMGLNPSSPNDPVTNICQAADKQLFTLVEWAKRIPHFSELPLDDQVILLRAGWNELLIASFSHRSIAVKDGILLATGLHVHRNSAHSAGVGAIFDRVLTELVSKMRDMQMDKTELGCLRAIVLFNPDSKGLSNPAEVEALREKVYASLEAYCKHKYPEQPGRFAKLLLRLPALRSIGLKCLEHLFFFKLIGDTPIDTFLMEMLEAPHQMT

`Cc1ccc(CO)cc1`: the Potency result in assay [1], in assay [2], in assay [3], in [4], in assay [5] and in assay [6] was “inactive” each time. For the same compound, the Potency entry in assay [7], in assay [8], in [9], in assay [10] and in [11] was “inactive” in each case.

In the case of `O=c1cc(-c2ccccc2)oc2ccc3ccccc3c12`, the Potency was 19.5 µM (active) in assay [1]; 54.9 µM (active) in assay [4]; 27.3 µM (active) in [5]; 19.5 µM (active) in [8]; 24.3 µM (active) in assay [9]. The Potency entry in assay [3], in [6] and in [12] was “inactive” each time.

Consider `NCCNCCO`, for which the Potency entry in assay [1], in assay [3], in [13], in [14], in [5] and in assay [6] was “inactive” each time. Further, the Potency entry in assay [15], in [7], in [12], in assay [8], in assay [9] and in [10] was “inactive” each time. In addition, the Potency entry in assay [11] was “inactive”.

With `CCOC(=O)c1ccc(O)c(O)c1`, the Potency result in assay [1], in assay [2], in assay [3], in assay [13], in assay [14] and in assay [5] was “inactive” throughout. Moreover, the Potency result in [6], in assay [15], in assay [7], in assay [12], in [8] and in assay [9] was “inactive” each time. The Potency entry in [10] and in assay [11] was “inactive” each time.

In the case of `OC1(c2ccccc2)CCNCC1`, the Potency entry in assay [1], in assay [2], in assay [3], in assay [13], in [14] and in assay [5] was “inactive” in each case. The Potency entry in assay [6], in assay [15], in assay [7], in [12], in [8] and in assay [9] was “inactive” throughout. Besides, the Potency result in [10] and in assay [11] was “inactive” in each case.

As to `O=C(O)CCC(=O)C(=O)O`, the Potency entry in assay [1], in assay [3], in assay [13], in assay [14], in [5] and in [6] was “inactive” each time. Besides, the Potency result in assay [15], in assay [7], in assay [12], in assay [8], in assay [9] and in assay [10] was “inactive” throughout. The Potency entry in assay [11] was “inactive”.

For the compound `CC(CO)CO`, the Potency entry in assay [1], in assay [2], in assay [3], in assay [4], in assay [6] and in [15] was “inactive” each time. Also, the Potency entry in [7], in [12], in assay [8], in assay [9], in assay [10] and in assay [11] was “inactive” each time.

On to `CO[C@]1(NC(=O)CSC(F)F)C(=O)N2C(C(=O)O)=C(CSc3nnnn3CCO)CO[C@H]21`, for which the Potency entry in assay [1], in assay [2], in [3], in [4], in assay [15] and in assay [7] was “inactive” in each case. The Potency result in [12], in [8], in assay [9], in assay [10] and in assay [11] was “inactive” in each case.
